A short description of assay [1]: qHTS assay for small molecule agonists of the p53 signaling pathway (AID 651631; calls by dose curve; further: nearly all actives have a fitted effect of over 15% in size; further: potency means the concentration at half of the fitted maximal effect). Summed up:
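HCT-116 p53RE-bla reporter line, 16 h compound treatment at 37 °C, then fluorescence after 2 h with B/G FRET substrate.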
In general terms: qHTS replaces the single test concentration by a dilution series.

A short description of assay [2]: qHTS assay for small molecules that induce genotoxicity in human embryonic kidney cells expressing luciferase-tagged ATAD5 (AID 651632). Further: nearly all actives have a fitted effect of over 15% in size. In a few lines:
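Concentration-response screen for ATAD5 upregulation in HEK293T luciferase reporter cells; 16 hr treatment at 37C, then luminescence after 30 min with Amplite at room temperature.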

Assay [3] is described as follows: qHTS assay for small molecule agonists of the p53 signaling pathway - cell viability (AID 651633; calls by dose curve; further: nearly all actives have a fitted effect of over 30% in size; further: potency means the concentration at half of the fitted maximal effect). Summed up: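 Viability counter-read: CellTiter-Glo luminescence (30 min, room temperature) in the same p53RE-bla plates. These plates had been exposed to compounds for 16 h at 37 C.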
Assay [4] in a line: qHTS assay for small molecules that induce genotoxicity in human embryonic kidney cells expressing luciferase-tagged ATAD5 - cell viability (AID 651634; calls by dose curve; further: nearly all actives have a fitted effect of over 25% in size). Summed up:
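15.5 hr compound or vehicle exposure of HEK293T cells expressing luciferase-tagged ATAD5 at 37C; live-cell protease activity is read by fluorescence after 30 min of CellTiter-Fluor.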

Assay [5] can be described thus: qHTS assay for small molecule disruptors of the mitochondrial membrane potential - cell viability (AID 720634; calls by dose curve; further: nearly all actives have a fitted effect of over 20% in size; further: potency means the concentration at half of the fitted maximal effect). Summed up:
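In this qHTS format, HepG2 cells plated overnight were pinned with compound, incubated 1 hr, and assayed for ATP luminescence with CellTiter-Glo after m-MPI dye addition.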

The nature of assay [6]: qHTS assay to test for compound auto fluorescence at 590 nm (red) in HepG2 cells (AID 720674). Summed up: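 Red autofluorescence (Ex/Em 540/590 nm, Rose Bengal sodium equivalents) was measured in HepG2 cells, 2,000 per well in MEM plus 10% FBS, plated overnight at 37 C. Readings were taken 1 hr after adding 23 nL compound or DMSO, at 37 C and 5% CO2.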
A short description of assay [7]: qHTS assay to test for compound auto fluorescence at 535 nm (green) in HepG2 cells (AID 720675).
Assay [8] is described as follows: qHTS assay to test for compound auto fluorescence at 460 nm (blue) in HEK293 cells (AID 720678). Summed up: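 After cell attachment (4-5 hr, 37C), compounds were pinned onto HEK293 monolayers in 10% dialyzed FBS medium. The blue channel (405/460 nm) was read following overnight culture. Equivalency was calculated against triamterene.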
Assay [9] can be described thus: qHTS assay to test for compound auto fluorescence at 590 nm (red) in HEK293 cells (AID 720679). In a few lines:
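Plates of HEK293 cells (10% dialyzed FBS) are treated with 23 nL compound or DMSO vehicle after a 4-5 hr attachment period, incubated overnight at 37C, and read for red fluorescence at 540/590nm.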

The nature of assay [10]: qHTS assay for small molecule disruptors of the mitochondrial membrane potential (AID 720635). In a few lines:
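Mitochondrial membrane potential tracked with Mito-MPS dye, red aggregates (ex 540/em 590 nm) against green monomers (ex 490/em 535 nm). Compound treatment 1 hr at 37C, dye 30 min in HepG2.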

Molecules are shown by their SMILES. Values without a mark were called inactive. Inconclusive results are not listed. The source made the active and inactive calls. Unless noted, the call rests on the fitted dose curve; in most records, active means well fitted curve in the direction sought with a large enough effect in the repeat runs; inconclusive means weak or mixed curves; inactive means no such curve, though single readings can be large; an effect the other way counts as inactive or inconclusive.
On the % scale 0 is the no-effect control and ±100 the full control effect.

As to `CN(C)CCOC(c1ccc(Cl)cc1)c1ccccn1` (centres undefined), the Potency result in assay [1], in assay [2], in [3], in [4] and in assay [8] was “inactive” throughout. For the same molecule, the Potency in [5] is 5.31 µM (active). The outcome in assay [6], in [7] and in [9] was inactive.

In the case of `CCCC(C)CO` (centres undefined), the Potency entry in assay [1], in assay [2], in assay [3], in assay [4], in assay [5] and in assay [8] was “inactive” throughout. For the same molecule, the molecule was called inactive in assay [7] and in [9].

On to `CCOC(=O)Nc1ccc2c(c1)N(C(=O)CCN1CCOCC1)c1ccccc1S2`, for which the Potency entry in assay [1], in [2], in assay [3], in [4] and in assay [5] was “inactive” throughout. Moreover, the fluorescence, relative to Rose Bengal in assay [6] was 0.181% [at 18.6 µM]. Further, the fluorescence, % of fluorescein control in [7] is 0.0633% [at 18.6 µM]. The fluorescence, % of triamterene in assay [8] was -0.0312% [at 18.6 µM]. For the same molecule, the fluorescence, % of fluorescent control in assay [9] is 0.108% [at 18.6 µM].

For the molecule `CC/C=C\CCCCO`, the Potency entry in assay [1], in [2], in [3], in assay [4], in assay [5] and in assay [8] was “inactive” in each case. The call in assay [6] and in [7] was inactive.

`C=CC(=O)OCCCCCC`: the Potency result in [1], in [2], in [3], in assay [4], in [5] and in assay [8] was “inactive” each time. For the same molecule, the result in assay [6], in assay [7] and in [9] was inactive.

Regarding `[O-][N+](=Nc1ccccc1)c1ccccc1`, the Potency entry in [1], in [2], in [3], in assay [4], in assay [5] and in assay [8] was “inactive” in each case. The result in assay [7] and in [9] was inactive.

On to `OCC(CO)(CO)COCC(CO)(CO)CO`, for which the Potency result in [1], in assay [2], in [3], in assay [4], in assay [5] and in assay [8] was “inactive” each time. The molecule was called inactive in assay [6], in assay [7] and in assay [9].

`OCCCCCCO`: the Potency entry in assay [1], in assay [2], in assay [3], in assay [4], in [5] and in assay [8] was “inactive” each time. The molecule was called inactive in assay [6], in assay [7] and in [9].

`OCc1ccccn1`: the Potency result in assay [1], in assay [2], in assay [3], in assay [4], in assay [5] and in assay [8] was “inactive” each time. The molecule was called inactive in [6], in [7] and in assay [9].

With `CCc1cc(S(=O)(=O)O)c2cc(C(C)C)cccc1-2`, the Potency result in assay [1], in assay [2], in assay [3], in assay [4], in assay [5] and in assay [8] was “inactive” throughout. The molecule was called inactive in [6] and in assay [9].

For `N#CCN(CC#N)CCN(CC#N)CC#N`, the Potency result in assay [1], in assay [2], in [3], in assay [4], in assay [5] and in assay [8] was “inactive” in each case. Moreover, the call in assay [6], in assay [7] and in assay [9] was inactive.

In the case of `C[C@H]1O[C@@H](n2cc(F)c(=O)[nH]c2=O)[C@H](O)[C@@H]1O`, the Potency in assay [1] is 21.1 µM (active); in [3] it was 8.41 µM (active). In addition, the Potency result in assay [2], in assay [4], in assay [5] and in [8] was “inactive” in each case. Also, the call in assay [6], in assay [7] and in assay [9] was inactive.

Turning to `OC1OC[C@@H](O)[C@H](O)[C@H]1O` (some centres undefined), the Potency entry in assay [1], in assay [2], in assay [3], in assay [4], in [5] and in assay [8] was “inactive” throughout. The call in assay [6] and in [7] was inactive.

`CC(C=O)Cc1ccc(C(C)C)cc1` (centres undefined): the Potency entry in assay [1], in [2], in assay [3], in [4], in assay [5] and in assay [8] was “inactive” each time. For the same molecule, the molecule was called inactive in assay [6], in [7] and in assay [9].

In the case of `CC(C)[C@H](N)C(=O)OCCOCn1cnc2c(=O)[nH]c(N)nc21`, the Potency entry in [1], in assay [2], in assay [3], in assay [4], in assay [5] and in [8] was “inactive” each time. Moreover, the outcome in assay [6], in assay [7] and in assay [9] was inactive.

Turning to `O=C(O)CCNC(=O)c1ccc(N=Nc2ccc(O)c(C(=O)O)c2)cc1`, the Potency entry in assay [1], in assay [2], in assay [3], in [4], in [5] and in assay [8] was “inactive” in each case. For the same molecule, the molecule was classed as inactive in assay [6] and in assay [9].

Consider `Cc1c(C)n(CCN(C)C)c2ccc(C(=O)OCCN(C)C)cc12`, for which the Potency in assay [1] is 26.6 µM (active). The Potency entry in assay [2], in assay [3], in [4], in assay [5] and in assay [8] was “inactive” in each case. For the same molecule, the result in assay [6] and in assay [7] was inactive.

Turning to `C[N+](C)(C)CC[N+]1(C)Cc2c(Cl)c(Cl)c(Cl)c(Cl)c2C1`, the Potency result in [1], in assay [2], in assay [3], in assay [4], in assay [5] and in assay [10] was “inactive” in each case. Moreover, the Potency result in assay [8] is “inactive”. For the same molecule, the molecule was classed as inactive in assay [7] and in assay [9].

In the case of `Oc1cc(O)c2c(c1)O[C@H](c1ccc(O)c(O)c1)[C@H](O)C2`, the Potency result in assay [1], in assay [2], in assay [3], in [4], in [5] and in [8] was “inactive” each time. Also, the molecule was classed as inactive in [6], in [7] and in assay [9].

As for `C#CC(O)CCCCC` (centres undefined), the Potency result in assay [1], in assay [2], in assay [3], in [4], in assay [5] and in assay [8] was “inactive” throughout. Besides, the call in assay [6], in assay [7] and in assay [9] was inactive.

Turning to `CN1[C@@H]2CC[C@H]1CC(NC(=O)n1c(=O)[nH]c3ccccc31)C2` (some centres undefined), the Potency entry in assay [1], in assay [2], in assay [3], in [4], in assay [5] and in assay [8] was “inactive” in each case. For the same molecule, the outcome in [6], in [7] and in [9] was inactive.

On to `COCCOC(=O)CC#N`, for which the Potency entry in assay [1], in assay [2], in assay [3], in assay [4], in assay [5] and in [8] was “inactive” in each case. The call in [6] and in assay [9] was inactive.

On to `NS(=O)(=O)c1cc(C2(O)NC(=O)c3ccccc32)ccc1Cl` (centres undefined), for which the Potency entry in [1], in assay [2], in [3], in assay [4] and in [5] was “inactive” each time. In [6], the fluorescence, relative to Rose Bengal was -0.645% [at 18.6 µM]. The fluorescence, % of fluorescein control in [7] is 7.3e-05% [at 18.6 µM]. The fluorescence, % of triamterene in assay [8] was -0.0194% [at 18.6 µM]. For the same molecule, the fluorescence, % of fluorescent control in [9] is 0.0283% [at 18.6 µM].

Consider `Cc1ccc(Nc2ccc(O)c3c2C(=O)c2ccccc2C3=O)cc1`, for which the Potency entry in [1], in assay [2], in assay [3], in [4] and in [8] was “inactive” each time. Further, the molecule was called inactive in assay [6] and in assay [7].

With `Cc1nccn1CC1CCc2c(c3ccccc3n2C)C1=O` (centres undefined), the Potency entry in assay [1], in assay [2], in assay [4], in assay [5], in assay [10] and in assay [8] was “inactive” each time. Also, the outcome in [6], in assay [7] and in [9] was inactive.

Consider `CC(C)[N+](C)(C)CC(O)COc1cccc2ccccc12` (centres undefined), for which the Potency result in [1], in assay [2], in assay [4], in [5], in [10] and in [8] was “inactive” in each case. Moreover, the molecule was classed as inactive in assay [6], in [7] and in assay [9].

Values taken from PubChem BioAssay (Tox21).
